From PubChem
Hits are enriched below; roughly 2.7% of the tested compounds scored in any of these assays.
CendR NRP1 mod = modulators of CendR peptide binding to NRP-1, primary screen, biochemical, fluorescence polarization, uHTS; AID 602438, 2012; FAM-RPARPAR peptide binding to NRP-1; inhibition, % at 25 µM; Neuropilin-1 (Homo sapiens), O14786; hit rate 0.85% among 360,000;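 active = inhibition or corrected inhibition above about 18%, plus a signal ratio from 0.5 to 1.5, limit read from the data, passing the limit was not always enough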
MPTP inh = mitochondrial permeability transition pore inhibitors, primary screen, biochemical, isolated mouse mitochondria, absorbance; Ca2+ swelling absorbance, 30 min; inhibition, % at 10 µM; hit rate 1.4% among 360,000; AID 602449, 2012;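 active = inhibition of 50% or more, scaled per plate between neutral and stimulator controls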
ATG4B inh = ATG4B protease inhibitors, primary screen, biochemical, fluorescence, uHTS. hit rate 0.51% among 340,000. inhibition, % at 8.33 µM. Cysteine protease ATG4B (Homo sapiens), Q9Y4P1. ATG4B cleavage of LC3-PLA2, NBD-HPC fluorescence, 1 h; in the data active = inhibition above about 40%
Target sequence (Q9Y4P1 whole entry, looked up): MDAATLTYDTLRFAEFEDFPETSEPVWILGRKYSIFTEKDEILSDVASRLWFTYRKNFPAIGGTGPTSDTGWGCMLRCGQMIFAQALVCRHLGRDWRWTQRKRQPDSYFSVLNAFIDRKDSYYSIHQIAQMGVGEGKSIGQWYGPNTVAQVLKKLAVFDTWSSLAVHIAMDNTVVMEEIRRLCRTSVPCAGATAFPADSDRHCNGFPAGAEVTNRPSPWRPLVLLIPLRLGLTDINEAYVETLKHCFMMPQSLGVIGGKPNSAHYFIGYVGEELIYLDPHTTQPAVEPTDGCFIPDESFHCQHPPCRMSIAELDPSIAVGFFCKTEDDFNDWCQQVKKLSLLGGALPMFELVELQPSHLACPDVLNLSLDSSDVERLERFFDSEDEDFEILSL
CFTR F508del cor = F508del CFTR correction, initial screen, CFBE line, single point | hit rate 0.36% among 350,000 | activity (quench increase), % at 7.58 µM | CFBE cells, YFP halide quenching; stimulated with forskolin plus potentiator P3; % fluorescence drop versus neutral controls;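 active = mean added fluorescence quench of at least 8% versus neutral control, with both replicates also reaching 8%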;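 also: cells transiently co-express mutant CFTR-F508del with the halide-sensitive YFP; corrector assay measuring rescue of mutant channel to the surface after 24 h compound exposure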
SKN-1 block = suppressors of acrylamide-induced Pgst-4::GFP reporter in worms, primary screen, SKN-1 inhibitor project, whole organism, uHTS, GFP/RFP fluorescence ratio, strain VP596. C. elegans VP596 Pgst-4::GFP/RFP ratio, 24 h. inhibition, % at 21.8 µM. hit rate 0.49% among 360,000;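 active = interference check ratio from 0.5 to 1.5 plus GFP to RFP signal ratio inhibition reaching or exceeding a fixed threshold, cut at about 30% in these data, passing the limit was not always enough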
MPTP counter = fluorescence retest of MPTP screen hits in isolated mitochondria, single concentration | shares compounds with MPTP inh | membrane potential, Rhodamine 123 fluorescence | inhibition, % at 10 µM | hit rate 78% among 5,000; in the data active = inhibition above about 22%
MPTP swell DR = mitochondrial permeability transition pore inhibitors, dose response, biochemical, absorbance, uHTS hits; shares compounds with MPTP inh; isolated mitochondria swelling; IC50, µM; hit rate 58% among 780; in the data active = IC50 below about 20 µM
MPTP cs DR = fluorescent counter-screen in isolated mitochondria, dose response, counter-screen for MPTP inhibitor project, biochemical, fluorescence, uHTS hits; IC50, µM; hit rate 49% among 780; isolated mitochondria counterscreen, fluorescence read-out; shares compounds with MPTP inh; in the data active = IC50 below about 80 µM
Numbers stand for hits; - = inactive; . = not tested or not shown; ! = repeats disagree.

SMILES	CendR NRP1 mod	MPTP inh	ATG4B inh	CFTR F508del cor	SKN-1 block	MPTP counter	others
CC(C)COc1ccc(C(=O)OC2CC(C)(C)OCC2CN(C)C)cc1 (stereo not given)	-	68	-	.	-	-	MPTP swell DR=12;MPTP cs DR=-
CCN1CCN(Cc2ccc(NC(=O)c3cc(NC(=O)C(=O)c4c[nH]c5ccccc45)cc(OC)c3)cc2C(F)(F)F)CC1	-	-	-	-	-	.
Cc1ccc(CC(=O)Nc2ccncc2)cc1	-	84	-	-	-	36
CCCOc1ccc(CSc2nc3ccccc3[nH]2)cc1	-	97.9	-	.	-	92.1
CC(C)CC#Cc1cnc2c(c1)C(=O)N([C@@H](C)CO)C[C@@H](C)[C@H](CN(C)C(=O)C1CCOCC1)O2	.	.	.	-	.	.
COc1ccc(NC(=O)N(C)C[C@@H]2Oc3ccc(NC(=O)Cc4ccccc4)cc3CC(=O)N([C@H](C)CO)C[C@H]2C)cc1	.	.	.	-	.	.
COc1ccccc1OCCCCOc1ccccc1C(C)=O	-	60.6	-	.	-	60.6
Cc1ccc(F)c(NC(=O)/C(C#N)=C(\O)c2ccc(C(C)(C)C)cc2)c1	-	83	-	-	-	71
c1ccc(-c2csc3ncnc(NCCCN4CCOCC4)c23)cc1	-	-	-	.	-	.
CCc1ccc(Nc2n[n+](-c3ccccc3)c(-c3c(Cl)cccc3Cl)s2)cc1	-	100.3	-	-	-	112.0
COc1cccc(CNC(C)C(=O)Nc2ccc3c(c2)OCCO3)c1 (stereo not given)	-	-	-	-	-	.
O=c1cc(C(F)(F)F)[nH]c2ccc(OC(F)(F)F)cc12	-	63.9	-	-	-	84.8
Cc1ccccc1NC(=S)NCc1cccn1C	-	-	-	.	-	.
CC(=O)N1[C@@H]2c3cccc(=O)n3C[C@H]1[C@H](CO)[C@H]2C(=O)N[C@@H](C)c1ccccc1	.	.	.	-	.	.
Cc1noc(C)c1NC(=O)N(C)C[C@@H]1Oc2c(NC(=O)Nc3ccc(F)cc3)cccc2C(=O)N([C@@H](C)CO)C[C@@H]1C	.	.	.	-	.	.
Cn1nc(-c2ccccc2)cc1NC(=O)Nc1ccc(C(C)(C)C)cc1	-	69.7	-	-	-	74.4
O=C(CSc1ncnc2c1sc1ccccc12)Nc1ccc(Br)cc1	-	54	-	-	-	37
C[C@H]1CN([C@@H](C)CO)C(=O)c2cccc(NC(=O)CCCCCC(=O)Nc3ccccc3N)c2O[C@@H]1CN(C)Cc1ccc(Oc2ccccc2)cc1	.	.	.	-	.	.
CO[C@H]1CN(C)C(=O)c2cc(NC(=O)C3CC3)ccc2OC[C@H](C)N(C(=O)c2ccccc2)C[C@@H]1C	.	.	.	-	.	.
O=C(Nc1nccs1)[C@H]1[C@H](CO)[C@H]2Cn3c(cccc3=O)[C@H]2N1C(=O)C1CCC1	.	.	.	-	.	.
C[C@@H]1CN([C@@H](C)CO)C(=O)c2cc(/C=C/c3ccccc3)cnc2O[C@@H]1CN(C)C(=O)C1CCOCC1	.	.	.	-	.	.
Cc1csc(NC(=O)Nc2cccc(Cl)c2)n1	-	91.9	-	.	-	75.2
O=C(Cc1ccc(F)cc1)Nc1nc(-c2ccc(F)c(F)c2)cs1	-	58.6	-	-	-	85.6
Cc1ccc(-c2nnc(NCc3ccccc3)c3ccccc23)cc1	-	65	-	-	-	85
COc1ccc(NS(=O)(=O)c2ccc3nc(COc4ccc(Cl)c(C)c4)[nH]c3c2)cc1	-	67	-	.	-	66
SMILES	CendR NRP1 mod	MPTP inh	ATG4B inh	CFTR F508del cor	SKN-1 block	MPTP counter	others
O=c1/c(=C\c2cccnc2)sc2nc3ccccc3n12	-	-	-	-	-	.
O=C(CCN1C(=O)/C(=C/c2ccc(Cl)cc2)SC1=S)NCCCn1ccnc1	-	60.5	-	-	-	72.1
Fc1ccc2nc(Nc3nc4c(F)cc(F)cc4s3)sc2c1	-	97.0	-	-	-	71.2
C[C@H](O)[C@@H]1CN2CCc3c([nH]c4ccccc34)[C@@H]2C[C@@H]1N(C)C(=O)Nc1ccc(Br)cc1	-	83	.	-	-	104
Cc1ccc(COC(=O)c2nn(C)c(=O)c3ccccc23)cc1	-	55	-	-	-	34
COc1ccc(CNC(=O)c2c(O)c3cccc4c3n(c2=O)CCC4)cc1	-	81.4	-	.	-	-
CO[C@@H]1CN(C)C(=O)c2ccc(NC(=O)Nc3ccccc3)cc2OC[C@@H](C)N(C(=O)CN(C)C)C[C@@H]1C	.	.	.	-	.	.
Cc1c(C(=O)N/N=C/c2ccccc2)[nH]c2ccc(Cl)cc12	-	87	-	-	-	89
O=C(Nc1cccc(Cl)c1)N1C[C@@H]2[C@H](c3ccccc31)[C@H](CO)N2Cc1cccnc1	.	.	.	-	.	.
Cn1c(SCc2ccccn2)nnc1-c1cnccn1	-	-	-	.	-	.
CC(C)(C)c1ccc(S(=O)(=O)N2CCC(N3CCCCC3)CC2)cc1	-	71.2	-	-	-	-	MPTP swell DR=-;MPTP cs DR=27.2
Cc1c(C(=O)OCC(=O)NCCc2ccc(S(N)(=O)=O)cc2)oc2ccccc12	-	-	-	-	-	.
CCOC(=O)c1c(NC(=O)CSc2nc3ccccc3o2)sc(C(C)=O)c1C	-	101	-	.	-	75
CCCN1[C@H](C(=O)N2CCOCC2)[C@@H](CO)[C@@H]2Cn3c(ccc(-c4ccncc4)c3=O)[C@@H]21	.	.	.	-	.	.
CCOC(=O)c1c(NC(=O)C2Cc3ccccc3C(=O)O2)sc2c1CCCC2 (stereo not given)	-	-	-	-	-	.
CC(=O)N1[C@H](CO)[C@@H](c2ccccc2)[C@@H]1CN(C)C(=O)CN1CCOCC1	.	.	.	-	.	.
C[C@@H]1CN([C@H](C)CO)C(=O)c2cc(NC(=O)Cc3ccccc3)ccc2O[C@@H]1CN(C)Cc1ccc(C(=O)O)cc1	.	.	.	-	.	.
C[C@H]1CN([C@@H](C)CO)C(=O)Cc2cc(NS(=O)(=O)c3cn(C)cn3)ccc2O[C@H]1CN(C)Cc1ccc2c(c1)OCO2	.	.	.	-	.	.
CC(C)n1cc(CN2CCC(C(=O)Nc3ccc(Oc4ccccc4F)cc3)CC2)cn1	-	82.9	-	-	-	-	MPTP swell DR=4.62;MPTP cs DR=25.6
Cn1cnc(S(=O)(=O)N2C[C@H](O)COC[C@@H]3O[C@H](CC(=O)NCc4cc(F)cc(F)c4)CC[C@H]32)c1	.	.	.	-	.	.
C=CCc1cccc(CNc2cnc3ccccc3c2)c1O	-	89	-	-	-	84
CCN1CCN(CC(=O)Nc2ccc(C)cc2C)C(=O)C1=O	-	-	-	-	-	.
Cc1ccccc1NC(=S)NCc1cccs1	-	-	-	.	-	.
